# Experimental data taken from PubChem BioAssay (NCI).
# This is part of a sample that, as a whole, favours compounds with a hit. Of some 83,000 tested, about 20% had one in any assay.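 Cells were grown in 96-well plates and exposed to the test compound at a single concentration for 48 hours; results are reported as percent growth, with values below 10 considered active.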 Calls of active or inactive are those of the source.
# Tested on: CAKI-1 renal
# Test: NCI-60 one-dose screen, 48 h (100 = growth as untreated, 0 = no growth, -100 = all killed)
# Details: 10 µM unless noted
row,Structure (SMILES),growth
1,N#CC1=C(N)Oc2c(c(N)nn2-c2ccccc2)C1c1ccc(Cl)cc1Cl (stereo not given),90.1% (inactive)
2,COc1ccc(NC(=O)c2ccc3c(c2)nc(-c2cc4ccccc4[nH]c2=O)n3-c2cc(C(C)(C)C)[nH]n2)cc1,97.2% (inactive)
3,Cc1ccc(Cc2cnc(NC(=O)/C=C/c3cccc(C)c3)s2)cc1,12.5% (inactive)
4,Oc1cccc2oc(=S)[nH]c12,120% (inactive)
5,COc1cc(/C=C/c2cc(/C=C/c3ccc(O)c(OC)c3)n(-c3ccccc3)c(=O)n2)ccc1O,83.7% (inactive)
6,NC(=O)NCC1CCCCC1,89.3% (inactive)
7,N#Cc1cnc2cc(OC[C@@H](O)CO)c(NC(=O)CC3CSSC3)cc2c1Nc1ccc(OCc2cccc(F)c2)c(Cl)c1,62.7% (inactive)
8,CC(=O)OCCCCCCn1c2ccccc2c2c3c(c4c5ccccc5n(C)c4c21)C(=O)N(O)C3=O,4.21% (active)
9,Cc1nn2c(-c3nc4cc(Cl)c(Cl)cc4[nH]3)c(-c3ccc(F)cc3)nc2s1,13% (inactive)
10,COc1ccc(-n2c(/C=C/c3ccc(O)c(OC)c3)cc(/C=C/c3ccc(O)c(OC)c3)nc2=O)cc1,87.4% (inactive)
11,Nc1c2c(nc3ccc(Cl)cc13)CC(c1ccc(O)cc1)CC2=O (stereo not given),48.3% (inactive)
12,C/C(=N\NC(=O)C(C)SC(C)C(=O)N/N=C(\C)c1cccnc1)c1cccnc1 (stereo not given),97.7% (inactive)
13,O=C1/C(=C\c2ccco2)SC(=S)N1CCc1ccc(O)cc1,83.4% (inactive)
14,O=C(O)/C(=C/c1ccc(O)cc1)c1ccccc1,104% (inactive)
15,CCCCC/C(=C\c1ccccc1)C1OC(C)C(C)O1 (stereo not given),93.6% (inactive)
